# Bioassay records: PubChem BioAssay, National Center for Advancing Translational Sciences (NCATS)
# HT1080 IDH1KD tx = qHTS for induction of synthetic lethality in tumor cells producing 2HG: qHTS for the HT-1080-IDH1KD cell line | Potency, µM (highest dose often 46.1 µM), inactives show top-dose activity, negative = toxicity, actives largely listed as cytotoxic | AID 686971, 2013 | HT-1080 IDH1 knockdown viability, ATP luminescence, 48 h | 360,000 tested, 2% active;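 also: 0% = DMSO wells and -100% = cell-free medium wells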
#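 Viability of IDH1-knockdown HT-1080 fibrosarcoma cells was assessed by CellTiter-Glo after 48 h at 37 °C with titrated compound; concentration-effect curves were classified by fit quality and response size.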
# ATXN2 expr inh = Primary qHTS for Inhibitors of ATXN expression. HEK-293 ATXN2-luciferase reporter, luminescence, 24 h. 360,000 tested, 0.72% active. AID 1745845, 2022. Potency, µM (doses to about 57 µM), for inactives: at the highest dose activity change, negative = inhibition, most hits filed as inhibitors; also: % is scaled to controls: 0 for no effect and ±100 for the full control effect; nearly all actives have a fitted effect of over 55% in size
#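 qHTS (up to 57 uM final) was run with 24 h compound exposure of reporter cells at 37 °C. Each well was multiplexed: SteadyGlo luminescence measured ATXN2-luciferase expression after a fluorogenic Gly-Phe-AFC viability readout (25 uM final).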
# HT1080NT lethal = qHTS for induction of synthetic lethality in tumor cells producing 2HG: qHTS for the HT-1080-NT fibrosarcoma cell line. HT-1080-NT fibrosarcoma viability, CellTiter-Glo ATP luminescence, 48 h. Potency, µM (series often up to 46.1 µM), for inactives: top-dose activity, negative = less viability, usual class: cytotoxic. 360,000 tested, 1.6% active. AID 686970, 2013;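 also: NT is the 2HG producing partner of a matched IDH1 knockdown line; 0% = DMSO-treated cells and -100% = media-only wells without cells; nearly all actives have a fitted effect of over 55% in size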
#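 Fibrosarcoma NT cells, 750 per well in 5% FBS RPMI, were exposed to compound for 48 hours. Viability: CellTiter-Glo luminescence.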
# HepG2 viability = qHTS for Inhibitors of TGF-b: Cytotox Counterscreen | 410,000 tested, 0.76% active | AID 588856, 2011 | HepG2 CAGA-GFP viability, ATP luminescence, 18 h | Potency, µM (titrated, usually from 46.1 µM), without a hit: top-dose activity change, negative = cytotoxicity, most hits filed as cytotoxic
#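 HepG2 CAGA-GFP cells (1000/well, DMEM with 1% FBS) received compound, then TGF-beta at 500 pg/mL final, and were incubated 18 hours at 37 degrees C. Viability was read by CellTiter-Glo luminescence. Media-only wells were set as complete cell-killing and DMSO as no toxicity.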
# ATXN viability = Viability Counterscreen for Primary qHTS for Inhibitors of ATXN expression; S2 cells (HEK-293 line with an ATXN2-luciferase reporter) viability, CellTiter-Fluor protease fluorescence, 24 h; Potency, µM (titrated, usually from 56.7 µM), most hits filed as cytotoxic; 400,000 tested, 0.49% active; AID 651635, 2014; also: nearly all actives have a fitted effect of over 40% in size
# TGFb inhibitor = qHTS for Inhibitors of TGF-b; 410,000 tested, 1.2% active; Potency, µM (top dose mostly 46.1 µM), for the others: at the highest dose activity, negative = inhibition, actives largely listed as inhibitors; HepG2 CAGA-GFP TGF-b/SMAD3 reporter, GFP fluorescence, 18 h; TGF-beta stimulated, 500 pg/mL final; AID 588855, 2011; also: % is scaled to controls: 0 for no effect and ±100 for the full control effect; nearly all actives have a fitted effect of over 65% in size
#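 HEPG2 CAGA-GFP reporter cells (1000/well, DMEM with 1% FBS) received compounds, then recombinant TGF-beta at 500 pg/mL final for 18 hours at 37 degrees C. Per-cell GFP summed per well was normalised to unstimulated and stimulated DMSO controls before curve fitting.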
# An asterisk follows results filed as active; i = inactive; ? = inconclusive; . = no result given; ! = repeats disagree. Only some compounds are listed: those with a hit (about 3.8% of all), similar ones and a draw of the others. Calls follow the shape of the dose curve; as a rule, active = well fitted curve in the direction sought with a large enough effect; inconclusive = small, poorly fitted or top-dose-only effect, or another doubt; inactive = no such curve, though single readings can be large; an effect the other way counts as inactive or inconclusive. Potency is read from the fitted curve at half-maximal effect.
SMILES,HT1080 IDH1KD tx,ATXN2 expr inh,HT1080NT lethal,HepG2 viability,ATXN viability,TGFb inhibitor
Cc1ccc(F)cc1-c1cc2nc(NCCCN(C)C)n(C)c(=O)c2s1,14.6µM*,31.6µM*,20.6µM*,-72.2%,?,?
Cc1nc(-n2[nH]c3c(c2=O)CCCC3)[nH]c(=O)c1Cc1ccccc1,?,8.91µM*,?,-13.3%,17.8µM*,-20.9%
O=[N+]([O-])CC(c1ccccc1)c1c[nH]c2ccccc12 (stereo not drawn),14.6µM*,.,?,-34.6%,?,?
Cc1nc(NC(=O)C(C)(C)C)sc1-c1nc(N)sc1-n1cc(-c2ccccc2)nn1,10.2%,4.8%,2.7%,.,i,.
Nc1ccc(C(=O)N/N=C\c2cc(N=Nc3cccc4ccccc34)ccc2O)cc1,11.6µM*,5.62µM*,?,-10.2%,?,-31.1%
CC(=O)Nc1cccc(-c2cnc(N)c(C(=O)c3cccnc3)n2)c1,-24.6%,?,-24.2%,-12.8%,?,10µM*
O=c1[nH]c2ccc(Cl)cc2c(-c2ccccc2)c1N1CCOCC1,0.5%,-6.3%,-1.7%,-39.4%,i,-1.3%
CN(C)CC/C=C1/c2cc(F)ccc2CSc2ccc(F)cc21,-7.3%,-11.3%,-10.4%,-1.2%,i,12.7%
CC(C)CC(=O)NCC(c1ccc2c(c1)OCO2)N1CCN(c2ccccc2F)CC1 (stereo not drawn),.,-11.4%,.,-1.7%,i,?
CCn1cc(CN2CCCC(C(=O)Nc3cccc(-c4cc5ccccc5[nH]4)c3)C2)c(C)n1 (stereo not drawn),?,?,20.6µM*,-28.5%,i,?
COc1ccc(C(C(=O)NC2CCCCC2)N(C(=O)CCl)c2ccc(OC)cc2)cc1 (stereo not drawn),1.16µM*,3.55µM*,1.64µM*,-22.6%,3.98µM*,?
CCCCNC(=O)c1nn(-c2ccc(CC)cc2)nc1CO,.,.,.,2.0%,.,-16.3%
Nc1cccc(/C=C2\C=Cc3ccccc32)c1,.,.,.,1.3%,.,10.6%
C=CCNc1nc2cc(-c3ccccc3C)sc2c(=O)n1C,9.2µM*,0.3%,14.6µM*,-33.9%,?,4.4%
Clc1ccccc1CSc1nc(NCCc2ccccc2)c2ccccc2n1,.,.,.,-17.3%,.,-2.1%
CCN(C)c1ccc(/C=N\n2nnnc2N)cc1,5.17µM*,136.1%,?,3.0%,i,1.0%
COc1ccc(CN2CCN(C(=O)c3ccc(S(=O)(=O)N4CCCCCC4)cc3)CC2)cc1,-27.5%,-34.4%,16.4µM*,10.9%,i,-6.1%
OC(c1ccccc1)(c1nc(-c2cc(F)cc(F)c2)cs1)C(F)(F)F (stereo not drawn),?,?,?,-106.4%,.,?
CC(=O)N1CCN(c2nc3c(F)cc(F)cc3s2)CC1,.,.,.,2.1%,.,-11.7%
CCCSc1nc2cc(OC)c(OC)cc2c(=N)n1CCCN1CCOCC1,?,?,14.6µM*,2.3%,i,15.3%
O=C(NCCCCCCCN1CCCCCCC1)C(C1CCCCC1)C1CCCCC1,?,?,-16.0%,-2.9%,.,17.8µM*
CC(C)CCNC(=O)c1cnc2sc(N3CCCCC3)nn2c1=O,.,?,.,-21.9%,i,-5.1%
CN(C)c1ccc(C=c2c3cc(O)ccc3n3c2cc(-c2ccccc2)[n+]3C)cc1,?,1.9%,-26.7%,-58.1%,i,11.2µM*
CCOC(=O)c1cc(-c2ccccc2)n(CCCC(=O)Nc2ccc(C)c(Cl)c2)c1C,.,.,.,-28.2%,.,11.2µM*
CCc1ccc(C(=O)NNc2ccccc2F)cc1,?,-33.1%,?,17.3%,i,0.0%
SMILES,HT1080 IDH1KD tx,ATXN2 expr inh,HT1080NT lethal,HepG2 viability,ATXN viability,TGFb inhibitor
Cc1cccc(OCCN2C(=O)C(=O)c3cccc(C)c32)c1,0.9%,-7.7%,-4.8%,-4.2%,i,13.3%
CC(=O)OC1CCC2C3CCC4OC(=O)CCC4C3CCC12C (stereo not drawn),17.3%,2.4%,10.4%,-24.7%,i,-2.5%
Cc1ccc(-c2nc3sc(CCNS(=O)(=O)c4cc(F)ccc4F)c(C)n3n2)cc1,.,.,.,-3.1%,.,6.31µM*
C=C1CCc2c([nH]c3ccc(OCC(C)C)cc23)C1=O,13µM*,?,7.31µM*,2.51µM*,?,5.01µM*
Cc1ccc(-n2[nH]c(C)c(C=Nc3ccc4[nH]c(=O)[nH]c4c3)c2=O)cc1,?,-9.4%,?,12.6µM*,i,?
CN(Cc1ccccc1)C1=CC(=[N+]2CCCCC2)CC(C)(C)C1,?,?,?,-25.6%,i,11.2µM*
COC(=O)[C@H](CCSC)NC(=O)N1CCC(C)CC1,14.1%,5.0%,13.0%,-4.6%,i,-1.8%
COc1cc(CNC(=O)Nc2nc(C(N)Cc3ccc(C(F)(F)F)cc3)cs2)cc(OC)c1OC (stereo not drawn),?,?,?,-94.8%,?,?
Cc1ccc(N/N=C(\C#N)C(=O)c2ccsc2)cc1,?,.,?,-22.0%,i,?
Cc1ccc2nc3c(c(Nc4ccccc4)c2c1)CCC3,?,-35.2%,?,-41.8%,i,12.6µM*
O=C1NC(c2ccccc2)=C(c2ccc3ccccc3n2)C(c2ccccc2)N1 (stereo not drawn),-14.1%,-17.4%,-10.0%,-33.6%,i,?
COc1ccccc1Cc1c(-c2ccc(C)cc2)nc2ccc(Cl)cn12,-17.5%,44.7%,-20.2%,-0.4%,?,-47.0%
